Screens deposited in PubChem BioAssay by National Center for Advancing Translational Sciences (NCATS).
CtBP-E1A blk: qHTS Assay for Inhibitors of the CtBP/E1A Interaction; activity change, % (concentration not given with the values); AlphaScreen GST-E1A/His-CtBP binding, 1536-well; active compounds read low; 0.49% of 340,000 active; CtBP / adenovirus E1A interaction (AlphaScreen); in the data active means activity change below about -65%; inconclusive means mostly about -30% to -63%; further: on the % scale 0 is the no-effect control and ±100 the full control effect
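Homogeneous bead-based format: GST-tagged E1A captured on glutathione donor beads, His-tagged CtBP on nickel acceptor beads; compounds precede bead addition by 2 h at 37 °C.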
HP1b chromo inh: HTS for Inhibitors of HP1-beta Chromodomain Interactions with Methylated Histone Tails | Chromobox protein homolog 1 (Homo sapiens), P83916 | AlphaScreen HP1-beta / biotin-H3K9me3 peptide binding | Potency, µM (top dose mostly 114 µM), inactives show at the top dose activity change, negative = inhibition, hits mostly inhibitors | 0.56% of 390,000 active | AID 540317, 2011; further: potency means the concentration at half of the fitted maximal effect; nearly all actives have a fitted effect of over 70% in size
Target sequence (P83916 whole entry, looked up): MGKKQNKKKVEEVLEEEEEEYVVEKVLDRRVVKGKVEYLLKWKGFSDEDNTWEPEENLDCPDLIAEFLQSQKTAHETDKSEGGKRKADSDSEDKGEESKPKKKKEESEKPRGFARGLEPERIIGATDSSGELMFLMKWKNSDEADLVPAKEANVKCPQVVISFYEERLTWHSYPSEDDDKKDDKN
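Compound inhibition of the preformed complex between 50 nM HP1-beta and 50 nM biotinylated H3K9me3 peptide was read by AlphaScreen. Buffer was PBS pH 7.4 with 0.01% Tween-20. Incubations ran 30 min at room temperature, with 10 ug/mL donor/acceptor beads.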
G9a block: qHTS Assay for Inhibitors of Histone Lysine Methyltransferase G9a | Histone-lysine N-methyltransferase EHMT2 (Homo sapiens), Q96KQ7 | G9a H3K9 monomethylation, AlphaScreen, 2 h | Potency, µM (doses to about 102 µM), for the others: at the top dose activity, negative = inhibition, most hits filed as inhibitors | 8.8% of 350,000 active; further: potency means the concentration at half of the fitted maximal effect; on the % scale 0 is the no-effect control and ±100 the full control effect; nearly all actives have a fitted effect of over 75% in size
Target sequence (Q96KQ7 913-1193 limits assumed): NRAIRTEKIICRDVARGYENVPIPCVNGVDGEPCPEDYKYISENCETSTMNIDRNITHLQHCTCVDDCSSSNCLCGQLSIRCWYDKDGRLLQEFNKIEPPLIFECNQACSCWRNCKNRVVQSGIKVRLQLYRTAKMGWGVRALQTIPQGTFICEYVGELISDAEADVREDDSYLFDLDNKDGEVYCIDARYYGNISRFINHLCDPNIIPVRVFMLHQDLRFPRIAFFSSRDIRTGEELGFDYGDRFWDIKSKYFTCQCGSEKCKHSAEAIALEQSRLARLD
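Step 1: enzyme (final 20 nM) with compound, 15 min RT. Step 2: substrate peptide 500 nM and SAM 20 uM, 2 h RT. Step 3: anti-H3K9me1 antibody and AlphaScreen beads, 10 min, then plate read.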
BAZ2B inh: qHTS Assay for Inhibitors of BAZ2B | Potency, µM (series often up to 114 µM), inactives show at the highest dose activity change, negative = inhibition, actives largely listed as inhibitors | Bromodomain adjacent to zinc finger domain protein 2B (Homo sapiens), Q9UIF8 | AlphaScreen BAZ2B-H3K14Ac peptide displacement | 4.4% of 360,000 active; further: potency means the concentration at half of the fitted maximal effect; on the % scale 0 is the no-effect control and ±100 the full control effect; nearly all actives have a fitted effect of over 60% in size
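BAZ2B 50 nM plus b-H3(5-23)K14Ac 50 nM, PBS pH 7.4/0.01% Tween-20, 30 min RT; compound added (max 110 uM), 30 min RT; streptavidin donor/Ni-chelate acceptor beads 10 ug/mL final, 20 min dark; AlphaScreen read.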
JMJD2A Tudor inh: qHTS Assay for Inhibitors of JMJD2A-Tudor Domain | 4.4% of 390,000 active | AID 504339, 2011 | Lysine-specific demethylase 4A (Homo sapiens), O75164 | AlphaScreen JMJD2A-Tudor / H3K4me3 peptide binding | Potency, µM (top dose mostly 114 µM), for inactives: top-dose activity change, negative = inhibition, actives largely listed as inhibitors; further: potency means the concentration at half of the fitted maximal effect; on the % scale 0 is the no-effect control and ±100 the full control effect; nearly all actives have a fitted effect of over 50% in size
Six1-Eya2 inh: qHTS Assay for Inhibitors of the Six1/Eya2 Interaction. Homeobox protein SIX1 (Homo sapiens) + Protein phosphatase EYA2 (Homo sapiens), …. AlphaScreen GST-Six1/His-Eya2 binding, biochemical; active compounds read low. activity change, % (concentration not given with the values). 0.56% of 360,000 active. AID 651725, 2012; in the data active means activity change below about -65%; inconclusive means mostly about -30% to -63%; further: on the % scale 0 is the no-effect control and ±100 the full control effect
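GST-Six1 + His-Eya2 (5X stock: 250/500 nM); Tris pH 8.0, 300 mM NaCl, 0.05% BSA, 0.02% Tween 20; GSH donor/Ni acceptor beads; 1 h 37 °C dark; AlphaScreen readout.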
Active calls of the source: *; ? = inconclusive; · = no result shown; ! = a repeat was not active; [ ] = dose if it differs, or a comment. Compounds with a hit are over-represented: about 10% of the library has one in this group of screens. Unless noted, the call rests on the fitted dose curve; in most records, active means well fitted inhibition curve with a large enough effect; inconclusive means small, poorly fitted or top-dose-only effect; inactive means no such curve, though single readings can be large or run the other way.

SMILES | CtBP-E1A blk | HP1b chromo inh | G9a block | BAZ2B inh | JMJD2A Tudor inh | Six1-Eya2 inh
COc1cccc(C(=O)OC(C)C(=O)NCC2CCCCC2)c1 (stereo not given) | 0 | 33% | -8%[12.7 µM] | 4% | -12% | 8
Cc1nc2ccc(C(=O)Nc3ccc4c(c3)OCC(=O)N4)cn2c1N(C)C(=O)CCc1ccccc1 | -23 | · | · | · | · | -8
COc1ccc(CNC(=O)Cc2cccs2)cc1 | · | 25% | · | -7% | -2% | 1
CCCCCCC(=O)Nc1c2c(nc3ccccc13)N(C)CC2 | 2 | 37% | 7%[59 µM] | ? | -3% | 4
NS(=O)(=O)c1cccc(NC(=O)c2cccc(S(=O)(=O)N3CCCCCC3)c2)c1 | 7 | 26% | · | · | -3% | -3
O=c1c2c3c(sc2n(CCN2CCCCC2)c(=O)n1Cc1ccco1)CCCCC3 | -29 | -25% | 50µM* | -30% | ? | ?
COc1ccc(NC(=O)c2cc(-c3ccc(C)o3)nc3ccccc23)c(OC)c1 | · | 14% | · | · | ? | -2
CCCCCC(=O)NNC(=O)Cc1ccc([N+](=O)[O-])cc1 | 0 | 6% | -40% | 7% | -10% | 7
S=C(c1ccc(-c2ccc(Cl)c(Cl)c2)o1)N1CCOCC1 | 6 | ? | ? | 11µM* | 35µM* | ?
COc1cc(/C=C2/SC(=S)N(CC(=O)O)C2=O)ccc1OC(=O)c1cccs1 | ? | ? | 50µM* | ? | ? | -12
O=C(O)c1ccc(CNC(=O)c2ccc3c(c2)OCCO3)cc1 | -9 | 23% | -16% | -17% | -19% | -8
COC(=O)c1cc(CNC(=O)C(C)NS(=O)(=O)c2ccc(C)c(C)c2)ccc1OC (stereo not given) | 7 | -2% | 6% | 3% | -5% | -9
CCOCCCN(Cc1ccco1)C(=O)c1cc2c(s1)-c1c(C)cccc1OC2 | · | 143% | 133%[59 µM] | 86% | 104% | ·
CCc1nc(Nc2cccc(F)c2)c2oc3ccccc3c2n1 | 3 | 10% | 45µM* | ? | -10% | 6
CN(C)c1cc[n+](/C(C(=S)Nc2ccc(SC(F)F)cc2)=C(/[O-])c2ccccc2)cc1 | 4 | 8% | ? | · | ? | 0
OCC1OC(n2cnc3c(=S)nc[nH]c32)C(O)C1O (stereo not given) | · | ? | 16µM* | · | 20µM* | ·
CCc1nn2cc(C(=O)c3cc(Cl)ccc3O)cnc2c1-c1ccc(F)cc1 | 1 | ? | 45µM* | ? | 50µM* | -20
COc1ccccc1NS(=O)(=O)c1ccc2[nH]c(=S)oc2c1 | -24 | 12% | · | · | -24% | 15
CCn1c(CN2CCOCC2)nc2cc(NC(=O)c3ccccc3[N+](=O)[O-])ccc21 | · | 19% | -16%[59 µM] | -15% | -15% | ·
Cc1ccccc1C1c2[nH]c3ccccc3c2CCN1CCCn1cccn1 (stereo not given) | -5 | -17% | ? | ? | ? | 2
Cc1cccc(N2CCN(C(=O)c3cccc(-n4c(C)nc5cccnc54)c3)CC2C)c1 (stereo not given) | · | 6% | ? | -20% | -24% | ·
CCOCCCn1c(=S)[nH]c2cc(C(=O)N3CCC(C(N)=O)CC3)ccc2c1=O | 0 | 19% | 35µM* | ? | 8.9µM* | 0
Cc1ccc(CCNC(=O)c2coc3nc4ccccc4nc23)cc1 | 9 | 29% | · | 0% | 40µM* | -2
O=C(Cc1ccccc1)Nc1cccc(C(=O)O)c1O | 4 | 38% | -1% | 6% | -24% | 3
CCOC(=O)c1ccc(-c2ccc(CO)o2)cc1 | 1 | -3% | 45µM* | 0%[57.1 µM] | -31% | -3
SMILES | CtBP-E1A blk | HP1b chromo inh | G9a block | BAZ2B inh | JMJD2A Tudor inh | Six1-Eya2 inh
COc1ccc(C2/C(=C(\O)c3ccc4c(c3)CC(C)O4)C(=O)C(=O)N2Cc2cccnc2)c(OC)c1 (stereo not given) | 1 | 13% | 71µM* | -13% | -21% | 2
FC(F)(F)c1ccccc1NC(=S)Nc1cccc2cnccc12 | 2 | ? | 35µM* | ? | -28% | 2
CCCc1cc2c(=O)c(-c3nc4ccccc4s3)c(COCC(=O)O)oc2cc1O | 9 | 15% | 50µM* | -24% | ? | -12
CC1(C(=O)NS(=O)(=O)c2ccccc2Cl)CCN1C(=O)COc1ccc(Cl)cc1 (stereo not given) | 1 | · | · | · | · | 3
CC1CN(S(=O)(=O)c2cccc(C(F)(F)F)c2)C(C)N1C(=O)N1CCOCC1 (stereo not given) | 10 | 27% | 0%[59 µM] | -8% | -14% | 3
CCCCN(C(=O)c1cc(Cl)nc2ccccc12)c1c(N)n(Cc2ccccc2)c(=O)[nH]c1=O | 13 | 18% | 50µM* | -5% | -12% | 8
CC(C)C1Nc2ccc(C(=O)NCCCN3CCOCC3)cc2NC1=O (stereo not given) | 6 | 14% | -6% | -5% | -12% | 8
COc1ccccc1Cc1nc2ccccc2nc1SCC(=O)Nc1cccc(Cl)c1C | · | 27%[57 µM] | 6%[59 µM] | 3% | 7% | ·
CCN1CCN(c2cc(C)c3cc(NC(=S)NCCN(C)C)ccc3n2)CC1 | -6 | -34% | 50µM* | 0% | -15% | -5
CC1CC(C)(C)NC(=S)N1CCC(=O)N1CCN(c2ccccc2)CC1 (stereo not given) | 5 | 7% | 40µM* | -22% | -4% | 1
Cc1cc(C)c(C#N)c(Nc2cccc(C)c2C)n1 | 16 | 53% | 35% | -1% | 8% | 3
CCOC(=O)c1c(-c2ccc(C)cc2)csc1NC(=O)CCN1CC(C)OC(C)C1 (stereo not given) | -7 | 35µM* | ? | 22µM* | 8.9µM* | -3
CC(C)c1ccc(S(=O)(=O)N2CCN(CC(=O)Nc3ccc(Cl)cc3F)CC2)cc1 | -4 | 38% | -10%[12.7 µM] | 12% | -10% | -11
